Test results as given in the supplement of paper PMC3842684.

Assays:
[1] = test system: P. falciparum NF54-pfs16-GFP early (I-III) stage gametocytes; test: relative % inhibition of viable gametocyte number; higher = more gametocytocidal; conditions: stage: early (I-III) gametocyte, incubation 72 h
Method in brief: (§1)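 In 384-well poly-D-lysine imaging plates, NF54 pfs16-GFP gametocytes (magnet-isolated, early I/IIa on day 2 or late on day 8; 10% parasitaemia, 0.1% haematocrit) received compound in duplicate at 5 or 0.5 µM. Plates stood 72 h at 37°C in 5% CO2 and 5% O2, then overnight with MitoTracker Red before confocal imaging, where elongated GFP objects with MitoTracker signal above cut-off counted as viable. Relative inhibition was calculated against vehicle and positive-control wells on the same plate.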

[2] = test system: P. falciparum NF54-pfs16-GFP late (IV-V) stage gametocytes; test: as above; conditions: stage: late (IV-V) gametocyte, incubation 72 h
Method in brief: as §1

| SMILES | relative % inhibition ([1]; 0.5 µM) [%] | relative % inhibition ([1]; 5 µM) [%] | relative % inhibition ([2]; 0.5 µM) [%] | relative % inhibition ([2]; 5 µM) [%] |
| --- | --- | --- | --- | --- |
| CN1CCN(c2ncnc3c2[nH]c2ccc(Cl)cc23)CC1 | 9.76 | 20.1 | 2.38 | 7.14 |
| CCN(CC)CCCNc1ccnc2cc3ccccc3cc12 | 11 | -7.44 | -7.72 | -8.3 |
| COc1ccc(CCN2C(=O)c3[nH]nc(-c4cc(Cl)c(C)cc4O)c3C2c2ccccc2F)cc1 (stereo unspecified) | 1.69 | -0.844 | 30.2 | 51.9 |
| CC(=O)Nc1nnc(SCc2c(C)cc(C(C)(C)C)cc2C)s1 | 13.5 | 19.8 | -4.86 | 60.7 |
| CC(C)(C)c1ccc(C(=O)Nc2nc3ccccc3s2)cc1 | 0.793 | 31 | 6.03 | 2.42 |
| Oc1c(CN2CCN(c3ccccc3F)CC2)cc(Br)c2cccnc12 | 15.7 | 89.8 | 22.3 | 79.5 |
| CCN(CC)CCNc1ccnc2cc(Cl)ccc12 | -1.61 | 100 | 18.2 | 14.7 |
| O=C(NNc1cc(N2CCCC2)nc(N2CCCC2)n1)c1ccccc1 | -9.28 | -5.49 | 10.9 | 16.3 |
| O=C(NC1CCCCC1)C(c1cccs1)N(CCc1ccccc1)C(=O)c1ccco1 (stereo unspecified) | 0.574 | 17.5 | 5.55 | 6.74 |
| Cc1ccc(F)cc1NC(=O)c1cc(Cl)ccc1Nc1ccccc1 | 23.8 | 73.8 | 23.8 | 46.8 |
| Cc1cc(Nc2cccc(F)c2)nc(NCc2ccccc2)n1 | 28.5 | 72.2 | 24.1 | 34.6 |
| Oc1ccccc1CN1CCN(C(c2ccccc2)c2ccccc2)CC1 | 13.3 | 98.5 | 28.3 | 78.5 |
| CCCCCCn1c(=N)n(CC(O)COc2cccc(C)c2)c2ccccc21 (stereo unspecified) | 23 | 52 | -12.2 | 103 |
| CC(Oc1ccc(NC(=O)c2cccs2)cc1)C(=O)c1ccc(Cl)cc1 (stereo unspecified) | 10.9 | 23 | 16.4 | 52.1 |
| CCOc1cccc(C(=O)Nc2ccc(-c3nc4ccccc4[nH]3)cc2)c1 | 35.7 | -17.2 | 4.79 | 17.9 |
| COc1ccc(C(O)(CCC(C)C)C(CN2CCOCC2)c2ccc(Cl)cc2)cc1 (stereo unspecified) | 6.71 | 94.3 | 12.1 | 25 |
| COc1ccc(C(=O)Nc2ccc3nc(N4CCCCC4)cc(C)c3c2)cc1OC | -8 | 7.62 | 3.3 | 51.2 |
| Cc1ccc(C)c(-c2csc(Nc3ccc(C)c(C)c3)n2)c1 | 9.93 | -13.3 | 15.6 | 41.4 |
| Cc1ccc(Nc2nc(NCCO)c3ccccc3n2)cc1C | -7.63 | 84.7 | 38 | 53.9 |
| O=C(Nc1ccc(Cl)cc1)N1CCN(c2ccc3nncn3n2)CC1 | 18 | 6.7 | 4.09 | -7.25 |
| COc1ccc(NC(=O)C2c3ccccc3C(=O)N(CC(C)C)C2c2cccs2)cc1 (stereo unspecified) | 52.4 | 102 | 25.7 | 52.6 |
| COc1ccc2c(c1OC)C(=O)N1c3ccccc3N=C(c3ccc(C)cc3)CC21 (stereo unspecified) | 11.7 | 60.6 | -8.16 | 5.82 |
| CC1CCN(Cc2ccc(NC(=O)c3cc4ccc5cccnc5c4[nH]3)cc2)CC1 | 19.6 | 94 | 0.926 | 12 |
| O=C(Nc1ccccc1O)c1ccc(Oc2cccc(C(=O)Nc3ccccc3O)c2)cc1 | 20.5 | 50.6 | 14.1 | 8.35 |
| COc1cccc(C(=O)Nc2ccc(-c3nc4ccccc4[nH]3)cc2)c1 | 12.4 | -15.3 | 20 | -5.77 |

| SMILES | relative % inhibition ([1]; 0.5 µM) [%] | relative % inhibition ([1]; 5 µM) [%] | relative % inhibition ([2]; 0.5 µM) [%] | relative % inhibition ([2]; 5 µM) [%] |
| --- | --- | --- | --- | --- |
| Oc1ccc(Cl)cc1CNc1nc2ccccc2[nH]1 | 16.5 | 37.3 | -1.55 | 13.6 |
| COc1ccc(-c2cc(=O)oc3c4c(ccc23)OCN(Cc2ccc(F)cc2)C4)cc1 | -4.17 | 73.2 | 25.1 | 34.8 |
| CCOC(=O)C1=C(C)N=c2sc(=Cc3cc(Cl)ccc3O)c(=O)n2C1c1ccc(OC)cc1 (stereo unspecified) | 105 | 108 | 94.5 | 103 |
| CCOC(=O)c1c(C)n(-c2ccc(Cl)cc2)c2ccc(OC(=O)C=Cc3ccccc3)cc12 | 15.8 | 26.8 | 11.1 | 11.5 |
| CCOc1ccc2nc(C)cc(Nc3ccc(N(C)C)cc3)c2c1 | 15.2 | -42.1 | -6.75 | -10.3 |
| CN(C)c1ccc(N2C(N)=NC(N)=NC2(C)C)cc1 | -7.59 | -3.16 | 20.3 | -8.27 |
| C[n+]1c2ccccc2nc2ccc(NCCO)cc21 | 6.83 | 0.402 | 13.2 | 4.26 |
| OC(CNC1CCCCC1)Cn1c2ccc(I)cc2c2cc(I)ccc21 (stereo unspecified) | 60.7 | 95.2 | 84.7 | 98.5 |
| CCCn1c(=N)c(C(=O)NC2CCCCC2)cc2c(=O)n3cccc(C)c3nc21 | 13.4 | 24.4 | -19.9 | 8.02 |
| CN(C)c1ccc(C=Cc2nc(=O)c3ccccc3o2)cc1 | -10.1 | -23 | 27.4 | 88.2 |
| CCN(CC)CCNc1ccnc2cc3ccccc3cc12 | 99.4 | 100 | 25.4 | 43.7 |
| Cc1ccc(Nc2nc(N)c3ccccc3n2)cc1Cl | -26.6 | 24.5 | 22.5 | 38.4 |
| CCCCN(CCCC)S(=O)(=O)c1ccc(NC(=O)c2ccco2)cc1 | 16.5 | 7.65 | 7.52 | 1 |
| COc1ccc(C2c3ccc4ccccc4c3Oc3ncn(CCCN(C)C)c(=N)c32)cc1 (stereo unspecified) | 76.2 | -22.6 | 108 | 115 |
| COc1ccc(CCNC(=O)c2cc(S(=O)(=O)N3CC(C)CC(C)C3)ccc2Sc2ccc(F)cc2)cc1OC (stereo unspecified) | 10.1 | -11.3 | 17.9 | 20.1 |
| COc1cccc(C2(C)Nc3ccccc3-c3nc4ccccc4n32)c1 (stereo unspecified) | -5.06 | 5.7 | 27.8 | 16.2 |
| COc1ccc(-c2nc(NC(=O)CS(=O)(=O)c3ccc(F)cc3)sc2C)cc1 | 12.7 | 100 | 73 | 92.9 |
| Clc1ccc2c(N3CCCC3)ccnc2c1 | 21.2 | 65.9 | 11.2 | -4.99 |
| COc1ccc(NC(=O)C2c3ccccc3C(=O)N(CC(C)C)C2c2cccs2)cc1Cl (stereo unspecified) | 42.8 | 90.9 | 54.9 | 66 |
| COc1ccc(-c2nonc2NC(=O)c2cccc(Cl)c2)cc1OC | 31.7 | -10.8 | -17.2 | -2.96 |
| O=C(NCC(c1ccsc1)N1CCCCCC1)c1ccc(C(F)(F)F)cc1 (stereo unspecified) | -5.22 | 0.803 | -0.775 | 5.04 |
| COc1ccc(C2Sc3ccccc3N=C3C2=C(O)c2ccccc23)cc1 (stereo unspecified) | 6.74 | 20.4 | 24 | 51.1 |
| N=c1n(CCN2CCCCC2)c2ccccc2n1CC(=O)c1ccc(Cl)c(Cl)c1 | -10.5 | 76.8 | 55.4 | 96.9 |
| CCOc1ccccc1NC(=O)CN1CCN(C(=O)c2ccco2)CC1 | 11.3 | 9 | -18.2 | -2.45 |
| COc1ccc2nc(C)cc(Nc3ccc(Cl)cc3)c2c1 | -10.1 | 13.9 | 7.89 | 11.7 |

| SMILES | relative % inhibition ([1]; 0.5 µM) [%] | relative % inhibition ([1]; 5 µM) [%] | relative % inhibition ([2]; 0.5 µM) [%] | relative % inhibition ([2]; 5 µM) [%] |
| --- | --- | --- | --- | --- |
| Oc1c(C(Nc2ccccn2)c2cccc(Oc3ccccc3)c2)ccc2cccnc12 (stereo unspecified) | 1.66 | 98.2 | 18.4 | 97.7 |
| Cc1cc(C)c2c(c1)OCN(Cc1ccccc1Cl)C2 | 59.9 | 93.6 | 31.1 | 47.8 |
| CN1CCN(c2c3c(c(C#N)c4nc5ccccc5n24)CCC3)CC1 | -35.3 | -26.5 | -1.94 | -8.14 |
| CCCCc1ccc(NS(=O)(=O)c2cc3c4c(c2)CCN4C(=O)CC3)cc1 | 12.3 | 1.37 | 0.5 | -7.42 |
| COCCNCC(O)Cn1c2ccc(Cl)cc2c2cc(Cl)ccc21 (stereo unspecified) | 5.62 | 62.7 | 52.3 | 96.1 |
| Cc1ccc(-c2cc3c(SCC(=O)Nc4cc(C(F)(F)F)ccc4Cl)nccn3n2)cc1 | -5.62 | -12 | 14.7 | -15.9 |
| Oc1c2c(nc3cc(-c4ccccc4)nn13)CCCC2 | 3.76 | -0.467 | -4.66 | 57.1 |
| Cc1ccccc1OCCSc1nc2ccc(NC(=O)c3cccs3)cc2s1 | 11.4 | 19.4 | 18.1 | 35.8 |
| CCOc1ccc2c(c1)CN(Cc1ccc(Cl)cc1)CO2 | 15.1 | 84.1 | 16.2 | 41.4 |
| COc1ccc(N2CCN(C(CNC(=O)CC(C)(C)C)c3ccc4c(c3)OCO4)CC2)cc1 (stereo unspecified) | 31.4 | 24.4 | 42.2 | 25.6 |
| COc1ccc2c(c1)C1(Nc3ccccc3-c3nc4ccccc4n31)C(=O)N2 (stereo unspecified) | 55.7 | 84.8 | 37.6 | 63.5 |
| Cc1sc(NC(=O)c2ccco2)c(C(c2cccnc2)N2CCC(Cc3ccccc3)CC2)c1C (stereo unspecified) | -12.2 | 85.7 | 14.3 | 106 |
| CCCCCCc1cc2cc(-c3csc(C=Cc4ccccc4)n3)c(=O)oc2cc1O | 18.9 | 101 | 31.2 | 104 |
| C=CCc1c(C)nc2ccccc2c1O | 5.51 | 13.3 | 36.3 | 53.7 |
| O=C(Nc1ccc(F)c(Cl)c1)Nc1ccc(Cl)c(Cl)c1 | 6.15 | 98.2 | 18.8 | 30.3 |
| COc1ccc(Nc2cc(C)nc(NCc3ccccc3)n2)cc1 | -3.8 | 26.6 | -3.1 | 36 |
| CC(=O)NCCc1nc2ccccc2n1Cc1ccc(C(C)C)cc1 | 8.03 | 50.5 | -8.38 | 2.88 |
| Cc1cc(NC(=O)C2c3ccccc3C(=O)N(CC(C)C)C2c2cccs2)no1 (stereo unspecified) | 37.5 | 90.8 | 31.5 | 36.1 |
| O=C(NCc1ccco1)C1CCN(S(=O)(=O)c2ccc(Cl)cc2)CC1 | 7.81 | 3.24 | 18.1 | 50 |
| CCCCNCC(O)(c1ccc(Cl)cc1)c1ccc(Cl)cc1 | 10.1 | 88.5 | 12.2 | 44 |
| O=C1c2ccccc2-c2nnc(-c3ccc(Br)cc3)cc21 | 16.6 | 10 | 75.4 | 88.5 |
| Cc1cc(Nc2ccc(OCc3ccccc3)cc2)nc2cc(O)ccc12 | 12.6 | 95.1 | 35.1 | 78.3 |
| CCOc1ccc(Nc2ccnc3cc(Cl)ccc23)cc1 | -5.49 | -2.53 | 14.7 | 14.7 |
| CCOc1ccc2nc(C)cc(Nc3ccc(Br)cc3)c2c1 | 38.4 | 58.5 | 14.7 | 57.1 |
